Test results reported in the antibiotic and cytotoxicity screens of Wong et al. (2023).
Hit rate of the full screen: of about 39,000 compounds, about 3,300 (8.5%) were called active. This excerpt belongs to a sample that is enriched for actives.

What follows are compounds tested on HepG2 (assay: cytotoxicity call (relative viability < 0.9)). Settings: 10 µM.
For `O=C(C[C@H]1CC[C@H]2[C@@H](COC[C@H](O)CN2C(=O)Nc2ccc(C(F)(F)F)cc2)O1)NCCc1ccncc1`, the cytotoxicity call was “inactive”.
`COc1ccc([Si](C)(C)[C@H]2[C@H](CC(=O)N(CCO)Cc3ccccc3)O[C@@]3(C(=O)N(Cc4cccc(N5C(=O)c6cccc7cccc5c67)c4)c4ccccc43)[C@@H]2C)cc1` was tested, and the cytotoxicity call was “active”.
With `CC(C)c1c(C(=O)Nc2ccccc2)c(-c2ccccc2)c(-c2ccc(F)cc2)n1CCC(O)CC(O)CC(=O)[O-].[Ca+2]` (stereo not drawn) the cytotoxicity call was “inactive”.
`CCS(=O)(=O)Nc1ccc2c(c1)C(=O)N(C)[C@@H]1CC[C@H](CC(=O)N3CCN(C)CC3)O[C@@H]1CO2` was tested, and the cytotoxicity call was “inactive”.
In the case of `C[C@H]1CCCCO[C@@H](CN(C)C(=O)Nc2ccc(F)cc2)[C@@H](C)CN([C@@H](C)CO)C(=O)c2cc(NC(=O)Nc3ccc(C(F)(F)F)cc3)ccc2O1`, the cytotoxicity call is reported as “inactive”.
`Fc1ccccc1[C@H]1Nc2ccc3ccccc3c2[C@H]2C=CC[C@@H]21` was tested, and the cytotoxicity call was “inactive”.
`Cc1ccc(NC(=O)n2c3ccccc3c3ccccc32)cc1` was tested, and the cytotoxicity call was “active”.
For `C[C@@H]1CN([C@@H](C)CO)C(=O)c2c(c3ccccc3n2C)-c2ccccc2CO[C@H]1CN(C)C(=O)Nc1ccccc1`, the cytotoxicity call was “inactive”.
For `Cc1ccccc1S(=O)(=O)N1C[C@@H](O)COC[C@H]2O[C@H](CC(=O)N3CCC(Cc4ccccc4)CC3)CC[C@@H]21`, the cytotoxicity call was “active”.
For `C[C@@H]1CCCCO[C@H](CN(C)C(=O)Nc2ccc(F)cc2)[C@H](C)CN([C@H](C)CO)C(=O)c2cc(NS(=O)(=O)c3ccc(Cl)cc3)ccc2O1`, the cytotoxicity call was “inactive”.
In the case of `CO[C@H]1CN(C)C(=O)c2cc(NC(=O)C3CC3)ccc2OC[C@@H](C)N(C(=O)C2CCOCC2)C[C@H]1C`, the cytotoxicity call is reported as “inactive”.
In the case of `C[C@@H]1CCCCO[C@@H](CN(C)CC2CCCCC2)[C@H](C)CN([C@H](C)CO)C(=O)c2cc(NC(=O)Nc3cccc4ccccc34)ccc2O1`, the cytotoxicity call is reported as “active”.
`C[C@H](CO)N1C[C@H](C)[C@H](CN(C)C(=O)Nc2cccc3ccccc23)Oc2ccc(NC(=O)Nc3ccc(F)cc3)cc2CC1=O` was tested, and the cytotoxicity call was “inactive”.
With `C[C@@H]1CN([C@H](C)CO)C(=O)c2cccc(NS(=O)(=O)c3ccc(Cl)cc3)c2O[C@H]1CN(C)Cc1ccc(C(=O)Nc2ccccc2N)cc1` the cytotoxicity call was “inactive”.
`C[C@H](CO)N1C[C@H](C)[C@@H](CN(C)Cc2ccccc2)Oc2ccc(NC(=O)CCCN(C)C)cc2CC1=O` was tested, and the cytotoxicity call was “inactive”.
With `Cc1cc(Cl)cc2sc(N(Cc3ccccn3)C(=O)c3ccc(S(=O)(=O)N4CCCC4)cc3)nc12` the cytotoxicity call was “inactive”.
For `N#Cc1ccccc1C#CCO`, the cytotoxicity call was “inactive”.
`C[C@@H]1CN([C@@H](C)CO)C(=O)Cc2cc(NC(=O)Cc3cn(C)c4ccccc34)ccc2O[C@@H]1CN(C)Cc1ccc(C(F)(F)F)cc1` was tested, and the cytotoxicity call was “active”.
`C[C@@H]1CN([C@@H](C)CO)C(=O)c2cccc(NC(=O)Nc3ccccc3)c2O[C@H]1CN(C)Cc1ccc(Oc2ccccc2)cc1` was tested, and the cytotoxicity call was “inactive”.
`C[C@H]1CN([C@@H](C)CO)C(=O)c2cc(NS(=O)(=O)c3ccc(F)cc3)ccc2O[C@H]1CN(C)Cc1ccc(Oc2ccccc2)cc1` was tested, and the cytotoxicity call was “inactive”.
For `COc1ccc(C#Cc2ccc3c(c2)O[C@H](CN(C)C(=O)c2ccccn2)[C@@H](C)CN([C@@H](C)CO)S3(=O)=O)cc1`, the cytotoxicity call was “inactive”.
`Cc1ccc(S(=O)(=O)N(C)C[C@H]2Oc3ncc(C#CCC(C)C)cc3C(=O)N([C@@H](C)CO)C[C@H]2C)cc1` was tested, and the cytotoxicity call was “active”.
With `COc1ccc(S(=O)(=O)Nc2ccc3c(c2)C(=O)N([C@H](C)CO)C[C@H](C)[C@H](CN(C)Cc2ccc(-c4ccccc4)cc2)O3)cc1` the cytotoxicity call was “inactive”.
With `C[C@@H]1CN([C@H](C)CO)C(=O)c2cc(NC(=O)Nc3ccccc3)ccc2O[C@@H](C)CCCCO[C@@H]1CN(C)S(=O)(=O)c1ccccc1` the cytotoxicity call was “inactive”.
With `NNC(=O)c1nnn(-c2nonc2N)c1CN1CCCCC1` the cytotoxicity call was “inactive”.
With `C[C@H](CO)N1C[C@H](C)[C@H](CN(C)S(=O)(=O)c2cccs2)OCCCC[C@H](C)Oc2ccc(NS(=O)(=O)c3ccc(Cl)cc3)cc2C1=O` the cytotoxicity call was “inactive”.
`COc1cccc(C(=O)Nc2ccc3c(c2)C(=O)N(C)[C@@H]2CC[C@H](CC(=O)NCCCN4CCOCC4)O[C@@H]2CO3)c1` was tested, and the cytotoxicity call was “inactive”.
With `C[C@@H]1CN([C@H](C)CO)C(=O)c2cccc(NC(=O)c3ccncc3)c2O[C@@H]1CN(C)S(=O)(=O)c1cccs1` the cytotoxicity call was “active”.
With `C[C@@H]1CCCCO[C@@H](CN(C)C(=O)c2ccccc2)[C@H](C)CN([C@H](C)CO)C(=O)c2cc(NC(=O)Nc3ccccc3)ccc2O1` the cytotoxicity call was “inactive”.
For `c1ccc(Oc2nnc(-c3ccccc3)c3ccccc23)cc1`, the cytotoxicity call was “inactive”.
With `Cc1ccc(S(=O)(=O)N(C)C[C@@H]2OCCCC[C@H](C)Oc3ccc(NS(=O)(=O)c4ccc(F)cc4)cc3C(=O)N([C@H](C)CO)C[C@H]2C)cc1` the cytotoxicity call was “inactive”.
With `C[C@@H]1CN([C@@H](C)CO)C(=O)c2cccc(NC(=O)Nc3ccc(C(F)(F)F)cc3)c2O[C@@H]1CN(C)CC1CCCCC1` the cytotoxicity call was “inactive”.
With `O=S(=O)(NCc1ccco1)N1CCOCC1` the cytotoxicity call was “inactive”.
In the case of `C[C@@H]1CN([C@H](C)CO)S(=O)(=O)c2ccc(C#Cc3ccncc3)cc2O[C@@H]1CN(C)C(=O)C1CCC1`, the cytotoxicity call is reported as “active”.
In the case of `CO[C@H]1CN(C)C(=O)c2cc(NC(=O)NC3CCCCC3)ccc2OC[C@H](C)N(CCc2ccccc2)C[C@@H]1C`, the cytotoxicity call is reported as “inactive”.
In the case of `C[C@H]1CN([C@@H](C)CO)C(=O)c2cc(NC(=O)Nc3cccc4ccccc34)ccc2O[C@@H]1CN(C)Cc1ccccc1`, the cytotoxicity call is reported as “inactive”.
For `COC(=O)C[C@H]1CC[C@@H]2[C@H](COC[C@@H](O)CN2S(=O)(=O)c2cn(C)cn2)O1`, the cytotoxicity call was “inactive”.
With `CNC[C@@H]1OCCCC[C@H](C)Oc2ccc(NC(=O)Nc3ccc(C(F)(F)F)cc3)cc2C(=O)N([C@@H](C)CO)C[C@@H]1C` the cytotoxicity call was “inactive”.
For `COc1ccccc1CNC(=O)C[C@@H]1C[C@@H]2c3cc(NC(=O)Cc4ccncc4)ccc3O[C@@H]2[C@@H](CO)O1`, the cytotoxicity call was “inactive”.
`O[C@@H](Cc1ccccc1)[C@@H](/C=C/C1CC1)N(CC#Cc1ccccc1)Cc1ccccc1Br` was tested, and the cytotoxicity call was “inactive”.
For `C[C@@H]1CCCCO[C@H](CN(C)S(=O)(=O)c2ccc(F)cc2)[C@H](C)CN([C@@H](C)CO)C(=O)c2cc(NC(=O)c3ccccc3)ccc2O1`, the cytotoxicity call was “inactive”.
`COc1ccc(CN(CCN(C)C)c2ccccn2)cc1.O=C(O)C=CC(=O)O` was tested, and the cytotoxicity call was “inactive”.
With `C[C@@H]1CCCCO[C@H](CN(C)Cc2ccc(C(F)(F)F)cc2)[C@@H](C)CN([C@H](C)CO)C(=O)c2cc(NC(=O)C3CCCCC3)ccc2O1` the cytotoxicity call was “active”.
With `Cc1ccc(S(=O)(=O)N(C)C[C@@H]2Oc3c(NC(=O)C4CC4)cccc3C(=O)N([C@H](C)CO)C[C@@H]2C)cc1` the cytotoxicity call was “inactive”.
For `Clc1ccc(COC(Cn2ccnc2)c2ccc(Cl)cc2Cl)cc1.O=[N+]([O-])O` (stereo not drawn), the cytotoxicity call was “active”.
With `O=C(O)CCc1n[nH]c(=S)[nH]c1=O` the cytotoxicity call was “inactive”.
For `C[C@H]1CCCCO[C@@H](CN(C)C(=O)Nc2ccc3c(c2)OCO3)[C@@H](C)CN([C@@H](C)CO)C(=O)c2cc(NC(=O)Nc3ccc(F)cc3)ccc2O1`, the cytotoxicity call was “inactive”.
With `C[C@@H]1CCCCO[C@@H](CN(C)C(=O)NC2CCCCC2)[C@@H](C)CN([C@H](C)CO)C(=O)c2cc(NC(=O)Cc3ccccc3)ccc2O1` the cytotoxicity call was “inactive”.
`C[C@@H]1CCCCO[C@H](CN(C)Cc2ccc(Cl)c(Cl)c2)[C@H](C)CN([C@@H](C)CO)C(=O)c2cc(NC(=O)CCC(F)(F)F)ccc2O1` was tested, and the cytotoxicity call was “active”.
With `C[C@H](CO)N1C[C@H](C)[C@@H](CN(C)S(C)(=O)=O)OCCCC[C@H](C)Oc2ccc(NS(C)(=O)=O)cc2C1=O` the cytotoxicity call was “inactive”.
With `C[C@H](CO)N1C[C@H](C)[C@@H](CN(C)C(=O)Nc2ccc(C(F)(F)F)cc2)Oc2c(NC(=O)Nc3ccccc3)cccc2C1=O` the cytotoxicity call was “inactive”.
For `O=C(C[C@H]1CC[C@@H]2[C@H](COC[C@@H](O)CN2S(=O)(=O)c2ccccc2)O1)N1CCOCC1`, the cytotoxicity call was “inactive”.
With `C[C@@H]1CN([C@@H](C)CO)C(=O)c2cc(NS(=O)(=O)c3ccc(Cl)cc3)ccc2O[C@@H](C)CCCCO[C@@H]1CN(C)C(=O)Nc1ccc(F)cc1` the cytotoxicity call was “inactive”.
With `COc1ccc(S(=O)(=O)Nc2ccc3c(c2)C(=O)N([C@H](C)CO)C[C@@H](C)[C@H](CN(C)Cc2ccc(C(F)(F)F)cc2)OCCCC[C@H](C)O3)cc1` the cytotoxicity call was “inactive”.
With `Cc1ccc(Nc2nnc(-c3ccccc3)c3ccccc23)cc1` the cytotoxicity call was “active”.
`COC(=O)[C@H](Cc1ccccc1)N1CC2=C[C@@H](C3CC3)n3c(=O)n(C)c(=O)n3[C@H]2[C@@H]1[C@@H](O)CCn1cc(COc2ccccc2/C=C(C)/C=C/C(=O)NO)nn1` was tested, and the cytotoxicity call was “inactive”.
In the case of `Cc1noc(C)c1S(=O)(=O)N(C)C[C@H]1OCCCC[C@H](C)Oc2ccc(NC(=O)Nc3ccccc3)cc2C(=O)N([C@H](C)CO)C[C@H]1C`, the cytotoxicity call is reported as “inactive”.
With `CSCC[C@H](NC(=O)[C@H](Cc1ccc(OS(=O)(=O)O)cc1)NC(=O)[C@@H](N)CC(=O)O)C(=O)NCC(=O)N[C@@H](Cc1c[nH]c2ccccc12)C(=O)N[C@@H](CCSC)C(=O)N[C@@H](CC(=O)O)C(=O)N[C@@H](Cc1ccccc1)C(N)=O` the cytotoxicity call was “active”.
With `CC1=C(C(=O)OCCN(Cc2ccccc2)c2ccccc2)[C@@H](c2cccc([N+](=O)[O-])c2)C(P2(=O)OCC(C)(C)CO2)=C(C)N1.CCO.Cl` the cytotoxicity call was “inactive”.
For `C[C@@H]1CC[C@]2(C(=O)O[C@@H]3O[C@H](CO)[C@@H](O)[C@H](O)[C@H]3O)CC[C@]3(C)C(=CC[C@H]4[C@@]5(C)C[C@@H](O)[C@H](O)[C@@](C)(CO)[C@@H]5CC[C@]43C)[C@@H]2[C@]1(C)O`, the cytotoxicity call was “inactive”.
`C[C@H](CO)N1C[C@H](C)[C@@H](CN(C)Cc2ccc(C(=O)Nc3ccccc3N)cc2)Oc2ccc(NC(=O)Nc3cccc4ccccc34)cc2C1=O` was tested, and the cytotoxicity call was “inactive”.
For `C[C@H]1CCCCO[C@H](CN(C)C(=O)Nc2ccc(F)cc2)[C@@H](C)CN([C@@H](C)CO)C(=O)c2cc(NC(=O)Nc3ccc4c(c3)OCO4)ccc2O1`, the cytotoxicity call was “inactive”.
For `C[C@@H]1CN([C@H](C)CO)S(=O)(=O)c2ccc(C#Cc3cccc(F)c3)cc2O[C@H]1CN(C)S(=O)(=O)c1ccccc1F`, the cytotoxicity call was “inactive”.
In the case of `Cc1noc(C)c1NC(=O)N(C)C[C@@H]1OCCCC[C@@H](C)Oc2ccc(NC(=O)C3CCCCC3)cc2C(=O)N([C@H](C)CO)C[C@H]1C`, the cytotoxicity call is reported as “inactive”.
`C[C@@H]1CCCCO[C@H](CN(C)Cc2ccc(C(=O)O)cc2)[C@H](C)CN([C@@H](C)CO)C(=O)c2cc(NC(=O)NC3CCCCC3)ccc2O1` was tested, and the cytotoxicity call was “inactive”.
`C[C@H](CO)N1C[C@H](C)[C@H](CN(C)Cc2ccc(C(F)(F)F)cc2)Oc2ccc(NC(=O)Nc3ccccc3)cc2C1=O` was tested, and the cytotoxicity call was “active”.
For `COc1ccc([C@H]([C@H](Cc2ccccc2)OC(C)=O)N(CC#C[C@@H](O)c2ccccc2)[C@@H](Cc2ccccc2)C(OC)OC)cc1`, the cytotoxicity call was “active”.
For `CN1CCN(C(=O)C[C@H]2CC[C@@H]3[C@H](COc4ccc(NC(=O)c5ccc(F)c(F)c5)cc4C(=O)N3C)O2)CC1`, the cytotoxicity call was “inactive”.
